This note sets out measurements from PubChem BioAssay (Tox21).

Experiment [1] in a line: qHTS assay to test for compound auto fluorescence at 535 nm (green) in HEK293 cells (AID 720680).
Experiment [2] is described as follows: qHTS assay to test for compound auto fluorescence at 460 nm (blue) in HEK293 cell free culture (AID 720681). The procedure, abridged:
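Blue fluorescence (Ex 405/Em 460 nm, triamterene-equivalent) was read immediately after pin transfer of compound or DMSO into medium (DMEM, 10% FBS) without cells.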

The nature of experiment [3]: qHTS assay to test for compound auto fluorescence at 535 nm (green) in HEK293 cell free culture (AID 720682). The essentials: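 Steps: dispense DMEM/10% FBS into empty wells; pin in compound or DMSO; measure fluorescence at 485/535 nm. Values are fluorescein equivalents.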
A short description of experiment [4]: qHTS assay to test for compound auto fluorescence at 590 nm (red) in HEK293 cell free culture (AID 720683). The procedure, abridged:
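Red-channel autofluorescence of compounds in culture medium (DMEM, 10% FBS), no cells, measured at 540/590 nm. Rose Bengal sodium is the reference fluorophore for equivalence.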

Experiment [5] is described as follows: qHTS assay to test for compound auto fluorescence at 590 nm (red) in HepG2 cell free culture (AID 720684). The essentials: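 Cell-free; medium MEM + 10% FBS; compound or DMSO added by pintool; read Ex 540/Em 590 nm; Rose Bengal sodium as red reference fluorophore.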
The nature of experiment [6]: qHTS assay to test for compound auto fluorescence at 460 nm (blue) in HepG2 cell free culture (AID 720685). The procedure, abridged: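 Cell-free plates of MEM plus 10% FBS received 23 nL compound or DMSO vehicle; blue-channel (405/460 nm) intensity scored against triamterene as reference fluorophore.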
Experiment [7] is described as follows: qHTS assay to test for compound auto fluorescence at 535 nm (green) in HepG2 cell free culture (AID 720686).
Experiment [8] in a line: qHTS assay to test for compound auto fluorescence at 460 nm (blue) in HepG2 cells (AID 720687). The procedure, abridged:
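Blue-channel autofluorescence (Ex/Em 405/460 nm, triamterene-equivalent) was measured after 1 hr compound exposure at 37 C, 5% CO2. Cells were HepG2, plated overnight at 37 C in MEM plus 10% FBS.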

For experiment [9], the target named is Glucocorticoid receptor (Homo sapiens) (UniProt P04150). As to the kind of experiment: qHTS assay to identify small molecule agonists of the glucocorticoid receptor (GR) signaling pathway (AID 720691; active means well fitted activation curve with a large enough effect in the signal ratio in the repeat runs, not every such curve was filed as active; the % refers to the signal ratio). The procedure, abridged:
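A HeLa cervical cancer line expressing GR and a glucocorticoid response element-driven beta-lactamase gene is treated with compounds for 18 h; LiveBLAzer B/G FRET substrate is then applied and fluorescence read.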

The target is the same in experiment [10]. As to the kind of experiment: qHTS assay to identify small molecule antagonists of the glucocorticoid receptor (GR) signaling pathway (AID 720692; active means well fitted inhibition curve with a large enough effect in the signal ratio in the repeat runs, not every such curve was filed as active; the % refers to the signal ratio). The essentials: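 GRE-bla HeLa line, dex-stimulated (5 nM final). Compound exposure 18 h, 37 C. Beta-lactamase FRET read after 2 h RT substrate.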
A short description of experiment [11]: qHTS assay to identify small molecule antagonists of the glucocorticoid receptor (GR) signaling pathway - cell viability counter screen (AID 720693). Further: nearly all actives have a fitted effect of over 55% in size.
Experiment [12] in a line: qHTS assay for identifying genotoxic compounds that show differential cytotoxicity against isogenic chicken DT40 cell lines with known DNA damage response pathways - wild type cell line (AID 743012). Further: nearly all actives have a fitted effect of over 60% in size. Further: potency means the concentration at half of the fitted maximal effect. The procedure, abridged:
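300 wt DT40 cells/well; cpd (DMSO) pintool-transferred after ~0.5 h at 37 C/5% CO2; 40 h incubation; CellTiter-Glo added, 30 min RT; luminescence read.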

Experiment [13] in a line: qHTS assay for identifying genotoxic compounds that show differential cytotoxicity against isogenic chicken DT40 cell lines with known DNA damage response pathways - Rev3 mutant cell line (AID 743014). Further: nearly all actives have a fitted effect of over 55% in size. Further: potency means the concentration at half of the fitted maximal effect.
Experiment [14] can be described thus: qHTS assay to identify small molecule antagonists of the androgen receptor (AR) signaling pathway - cell viability counter screen (AID 743033; further: nearly all actives have a fitted effect of over 45% in size).
Experiment [15] is described as follows: qHTS assay to identify small molecule antagonists of the androgen receptor (AR) signaling pathway using the MDA cell line - cell viability counter screen (AID 743041; further: nearly all actives have a fitted effect of over 45% in size). The essentials: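 Viability read by CellTiter-Fluor fluorescence in the same wells as the antagonist screen, added after 15.5 h of a 16 h, 37C exposure. Human breast carcinoma MDA-kb2 AR-luc cells, compounds co-dosed with agonist R1881.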

Experiment [16] is described as follows: qHTS assay for identifying genotoxic compounds that show differential cytotoxicity against isogenic chicken DT40 cell lines with known DNA damage response pathways - Rad54/Ku70 mutant cell line (AID 743015). Further: nearly all actives have a fitted effect of over 60% in size. Further: potency means the concentration at half of the fitted maximal effect.
Experiment [17] has as its target Androgen receptor (Homo sapiens) (UniProt P10275). As to the kind of experiment: qHTS assay to identify small molecule antagonists of the androgen receptor (AR) signaling pathway (AID 743035; active means well fitted inhibition curve with a large enough effect in the signal ratio in the repeat runs, not every such curve was filed as active; the % refers to the signal ratio). The essentials:
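In this cell-based reporter screen, compounds were tested in concentration series against R1881-activated HEK293 cells expressing beta-lactamase under UAS control; after 16 h at 37C, FRET substrate was added and fluorescence read 2 h later.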

Experiment [18] has the same target. As to the kind of experiment: qHTS assay to identify small molecule agonists of the androgen receptor (AR) signaling pathway using the MDA cell line (AID 743040; further: nearly all actives have a fitted effect of over 20% in size). The essentials:
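Luciferase agonist assay: 16 h compound exposure at 37C without CO2 in MDA-kb2 AR-luc cells, whose MMTV promoter responds to both AR and GR. Luminescence measured after 30 min room-temperature incubation with ONE-Glo.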

For experiment [19] the target is unchanged. As to the kind of experiment: qHTS assay to identify small molecule antagonists of the androgen receptor (AR) signaling pathway using the MDA cell line (AID 743042; further: nearly all actives have a fitted effect of over 55% in size). The procedure, abridged:
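Antagonist mode: compounds plus R1881 agonist added to MDA-kb2 AR-luc cells, incubated 16 h at 37C. Luciferase reporter luminescence quantified, with multiplexed CellTiter-Fluor readout for cell viability.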

Experiment [20] has the same target. As to the kind of experiment: qHTS assay to identify small molecule agonists of the androgen receptor (AR) signaling pathway (AID 743036; active means well fitted activation curve with a large enough effect in the signal ratio in the repeat runs, with a control signal flat, not every such curve was filed as active; the % refers to the signal ratio). The procedure, abridged:
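Reporter line: GeneBLAzer AR-UAS-bla-GripTite (HEK293). Steps: plate cells, 4 h rest, add compounds, 16 h at 37C, add LiveBLAzer B/G substrate, 2 h at RT, read fluorescence.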

Unmarked numbers belong to inactive results. Records with an inconclusive call do not appear. Calls of active or inactive are those of the source. Unless noted, the call rests on the fitted dose curve; in most records, active means well fitted curve in the direction sought with a large enough effect in the repeat runs; inconclusive means weak or mixed curves; inactive means no such curve, though single readings can be large; an effect the other way counts as inactive or inconclusive.

Androgen receptor (Homo sapiens), sequence (P10275 whole entry, looked up): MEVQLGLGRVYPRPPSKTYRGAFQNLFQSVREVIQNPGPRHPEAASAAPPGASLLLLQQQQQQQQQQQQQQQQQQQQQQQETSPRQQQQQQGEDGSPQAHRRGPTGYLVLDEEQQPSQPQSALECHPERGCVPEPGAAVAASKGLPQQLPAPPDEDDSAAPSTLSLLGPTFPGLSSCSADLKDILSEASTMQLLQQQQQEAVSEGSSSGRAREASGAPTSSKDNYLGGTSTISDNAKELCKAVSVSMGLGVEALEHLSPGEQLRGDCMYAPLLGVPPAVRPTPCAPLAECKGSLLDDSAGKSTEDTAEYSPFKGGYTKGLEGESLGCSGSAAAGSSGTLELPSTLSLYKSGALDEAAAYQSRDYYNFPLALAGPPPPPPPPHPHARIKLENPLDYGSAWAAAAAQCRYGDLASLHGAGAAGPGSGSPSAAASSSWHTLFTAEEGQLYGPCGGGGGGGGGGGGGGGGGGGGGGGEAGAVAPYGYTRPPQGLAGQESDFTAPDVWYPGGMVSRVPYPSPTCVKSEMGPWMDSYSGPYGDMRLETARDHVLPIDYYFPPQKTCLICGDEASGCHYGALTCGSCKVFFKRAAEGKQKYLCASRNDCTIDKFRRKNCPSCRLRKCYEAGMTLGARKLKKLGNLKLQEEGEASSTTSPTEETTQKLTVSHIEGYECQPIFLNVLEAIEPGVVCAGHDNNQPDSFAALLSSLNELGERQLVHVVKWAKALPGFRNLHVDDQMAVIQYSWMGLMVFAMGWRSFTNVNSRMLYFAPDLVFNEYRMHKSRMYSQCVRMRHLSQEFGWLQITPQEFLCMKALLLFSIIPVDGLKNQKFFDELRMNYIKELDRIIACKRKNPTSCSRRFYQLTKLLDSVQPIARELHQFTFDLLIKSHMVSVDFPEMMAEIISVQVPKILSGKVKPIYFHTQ
Glucocorticoid receptor (Homo sapiens), sequence (P04150 whole entry, looked up): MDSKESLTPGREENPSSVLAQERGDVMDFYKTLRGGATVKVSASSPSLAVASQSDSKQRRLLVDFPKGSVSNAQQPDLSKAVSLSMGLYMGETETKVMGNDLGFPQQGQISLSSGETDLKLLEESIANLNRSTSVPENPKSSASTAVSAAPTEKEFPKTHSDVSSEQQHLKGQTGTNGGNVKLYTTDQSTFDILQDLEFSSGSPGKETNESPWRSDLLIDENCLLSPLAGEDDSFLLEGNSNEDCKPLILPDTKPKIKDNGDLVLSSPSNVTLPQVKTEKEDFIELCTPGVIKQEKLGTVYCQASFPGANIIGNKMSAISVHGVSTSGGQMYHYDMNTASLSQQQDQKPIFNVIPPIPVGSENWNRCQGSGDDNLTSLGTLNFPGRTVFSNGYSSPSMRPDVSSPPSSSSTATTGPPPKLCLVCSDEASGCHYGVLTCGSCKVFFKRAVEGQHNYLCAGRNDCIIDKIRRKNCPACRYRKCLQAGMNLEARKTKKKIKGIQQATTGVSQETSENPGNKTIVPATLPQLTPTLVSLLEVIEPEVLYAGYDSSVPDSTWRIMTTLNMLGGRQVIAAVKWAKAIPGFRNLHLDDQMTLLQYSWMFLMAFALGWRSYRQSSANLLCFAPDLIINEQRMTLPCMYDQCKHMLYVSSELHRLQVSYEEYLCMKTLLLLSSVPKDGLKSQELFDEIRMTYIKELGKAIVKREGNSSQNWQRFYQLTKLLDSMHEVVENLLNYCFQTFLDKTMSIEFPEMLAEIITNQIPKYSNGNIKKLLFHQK

`N#CCN(CC#N)CCN(CC#N)CC#N`: the call in experiment [1], in [3], in experiment [4], in experiment [5], in experiment [7] and in [11] was inactive. For the same compound, in [14], the call was inactive. For the same compound, the Potency result in [2], in experiment [6], in [8], in experiment [9], in experiment [10] and in [12] was “inactive” each time. The Potency entry in experiment [13] and in [15] was “inactive” each time.
For the compound `CC(=O)N[C@@H](CCC(N)=O)C(=O)O`, the compound was called inactive in [1], in experiment [3], in [4], in experiment [5], in experiment [7] and in experiment [14]. Further, the Potency entry in experiment [2], in experiment [6], in experiment [8], in experiment [9], in experiment [10] and in experiment [12] was “inactive” in each case. Also, the Potency result in [13], in experiment [16] and in [15] was “inactive” in each case.
With `CCCC=O`, the result in experiment [1], in experiment [3], in experiment [4], in [5], in experiment [7] and in experiment [14] was inactive. In addition, the Potency result in [2], in [6], in [8], in experiment [9], in experiment [10] and in experiment [12] was “inactive” each time. Further, the Potency result in [13] and in experiment [15] was “inactive” each time.
For the compound `CCCCCCOC(=O)c1ccccc1O`, the outcome in experiment [1], in [3], in experiment [4], in experiment [5], in experiment [7] and in experiment [11] was inactive. In addition, the outcome in experiment [14] and in experiment [19] was inactive. Further, the Potency result in experiment [2], in [6], in experiment [8], in [9], in [10] and in experiment [16] was “inactive” each time. The Potency entry in experiment [17], in [18] and in experiment [15] was “inactive” throughout. Also, in experiment [13], the Potency was 27.3 µM (active).
As to `C[C@H]1O[C@@H](n2cc(F)c(=O)[nH]c2=O)[C@H](O)[C@@H]1O`, the result in experiment [1], in experiment [3], in experiment [4], in [5], in experiment [7] and in experiment [11] was inactive. The Potency entry in experiment [2], in experiment [6], in [8], in experiment [9], in [10] and in experiment [15] was “inactive” throughout. Moreover, the Potency was 21.1 µM (active) in experiment [12] and 23.7 µM (active) in experiment [16].
As to `CC/C=C\C#N`, the call in [1], in [3], in experiment [4], in experiment [5], in experiment [7] and in [14] was inactive. Further, the Potency result in [2], in experiment [6], in experiment [8], in experiment [9], in [10] and in experiment [12] was “inactive” each time. Moreover, the Potency result in experiment [13] and in experiment [15] was “inactive” throughout.
Turning to `CCCCc1ccc2cccc(S(=O)(=O)O)c2c1`, the call in experiment [1], in [3], in experiment [4], in [5], in experiment [7] and in experiment [11] was inactive. Further, the compound was called inactive in [14], in experiment [20] and in experiment [19]. Further, the Potency result in [2], in experiment [6], in [8], in experiment [9], in [12] and in experiment [13] was “inactive” each time. In addition, the Potency entry in experiment [16], in experiment [17], in experiment [18] and in experiment [15] was “inactive” in each case.
For `CC(O)CN(CCCN(C)C)CCCN(C)C` (centres undefined), the call in [1], in experiment [3], in experiment [4], in experiment [5], in experiment [7] and in [11] was inactive. In addition, in experiment [14], the outcome was inactive. Besides, the Potency result in [2], in [6], in [8], in experiment [9], in [12] and in [13] was “inactive” in each case. In addition, the Potency result in [16] and in experiment [15] was “inactive” each time.
